Source: PubChem BioAssay AID1906 (The Scripps Research Institute Molecular Screening Center, 2009)
Among all 300,000 compounds or so, about 1,500 (0.5%) were called active.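 The calls were made as follows: active = inhibition above the mean of all tested compounds plus 3 SD, set per screening campaign (cut at about 17% in these data); inactive = the rest.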 Shown is part of a subset that was picked to be rich in actives.

The compounds below were run on cathepsin L1 (Fasciola hepatica) (assay: Fasciola hepatica cathepsin L1 inhibitors, primary screen, counter-screen for PFM18AAP inhibitor project, biochemical, QFRET, fluorogenic peptide substrate (AID 1906;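 also: 0% = plate median of test compound wells and 100% = 1 µM Z-Phe-Ala-diazomethylketone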)). Conditions: recombinant F. hepatica cathepsin L1, Z-Leu-Arg-MCA fluorescence; at 5.96 µM; hits give high values.
In the case of COc1ccc(S(=O)(=O)N2CCOC2CNC(=O)C(=O)NCc2ccncc2)cc1C (configuration not stated), the inhibition was -2.32% (inactive). In the case of Cc1ccc(C(C)C)c(OCCSc2nc3ccccc3n2CC(=O)O)c1, the inhibition was 2.31% (inactive). In the case of CNC(=O)c1c(NC(NC(=O)c2ccco2)C(=O)c2ccc(Cl)cc2)sc2c1CCCC2 (configuration not stated), the inhibition was 1.81% (inactive). CCOc1cc(NS(=O)(=O)c2ccc(OC)cc2)c(OCC)cc1NC(C)=O was tested, and the inhibition was -2.89% (inactive). In the case of C#CCOCCOCCOCCNc1nc(N2CCN(C(=O)C([C@@H](C)CC)n3cc(C(N)COC(=O)C(F)(F)F)nn3)CC2)nc(N2CCN(C(=O)[C@H](CCCCN)n3cc(C(N)CC(C)C)nn3)CC2)n1 (some centres not stated), the inhibition was 33.1% (active). With O=C1OC(NC(=O)c2ccccc2)C(N2CCOCC2)=C1Cl (configuration not stated) the inhibition was 5.28% (inactive). O=C(CN1C(=O)c2ccccc2C1=O)NCc1ccc(C(=O)O)cc1 was tested, and the inhibition was 10.4% (inactive). For Cc1cc(C(=O)OC(C)C(=O)NC2CCCCC2C)c(C)o1 (configuration not stated), the inhibition was 1.05% (inactive). In the case of O=C(Cc1ccccc1)n1nc(-c2ccccc2)nc1NCc1ccco1, the inhibition was 51.2% (active). With COc1ccc(CNC(=O)CCn2cccc2)cc1 the inhibition was 17.3% (active). In the case of COc1ccc(C=C(C#N)C#N)c(CSc2ccccn2)c1, the inhibition was -4.15% (inactive). In the case of C/C=C(\C)C(=O)NCCN1C2=NC[C@H](Cc3ccc(O)cc3)N2C[C@@H]1Cc1ccc(OC)cc1, the inhibition was -2.36% (inactive). With N#Cc1nc(N)nc(N(c2ccccc2)c2ccccc2)n1 the inhibition was 56.4% (active). Cc1ccc(N(NC(=O)C(C)(C)O)C(=O)c2ccccc2)cc1C was tested, and the inhibition was 1.52% (inactive). For C=CCSc1nnc2c(n1)-c1cccc3cccc-2c13, the inhibition was 4.82% (inactive). In the case of CC1CCN(S(=O)(=O)c2ccc3ncn(CC(=O)N(C)C4CCCCC4)c(=O)c3c2)CC1, the inhibition was 1.81% (inactive). For CCSc1nsc(NC(=O)Nc2ccccc2OC)n1, the inhibition was -2.36% (inactive). For CCOc1cc(NC(=O)CCl)c(OCC)cc1NC(C)=O, the inhibition was 83.7% (active). CCN(CC(=O)Nc1ccc(NC(C)=O)cc1)C(=O)C1CC(=O)N(Cc2ccc(C)cc2)C1 (configuration not stated) was tested, and the inhibition was 6.92% (inactive). For Cc1ccc(NC(=S)N(CCCN2CCC(C)CC2)Cc2ccco2)cc1, the inhibition was -0.39% (inactive). With COc1ccc(Cl)cc1NC(=O)c1cccc(N2C(=O)C3CC=CCC3C2=O)c1 (configuration not stated) the inhibition was 0.1% (inactive). In the case of CCc1ccccc1NC(=O)CSc1nnc(-c2ccncc2)o1, the inhibition was -3.59% (inactive). For Cc1cccc(-n2c(C)cc(/C=N\NC(=O)c3cccs3)c2C)c1, the inhibition was -1.99% (inactive). With CCCC(=O)Nc1cc(OCC)c(NC(=O)NC2CCCCC2)cc1OCC the inhibition was -3.59% (inactive). With CNc1nc(SC)nc(N(C#N)CC(=O)OC)n1 the inhibition was 42.3% (active). For Cc1ccc(NC(=O)CSc2nnc(COc3ccccc3C)o2)cc1, the inhibition was 2.58% (inactive). CC1(C)CC(=O)C/C(=N\NC(=O)c2cccs2)C1 was tested, and the inhibition was -1.64% (inactive). With CCOC(=O)c1cc(NC(=O)c2cccnc2)ccn1 the inhibition was -0.7% (inactive). In the case of COc1ccc(CCNC(=O)Cc2ccc(C)cc2)cc1OC, the inhibition was 2.87% (inactive). For CCCC(O)(CCC)C(=O)NN(C(=O)CCl)c1cccc(C)c1, the inhibition was 27.6% (active). In the case of COc1ccccc1CNC(=O)[C@@H]1CCCN1C(=O)[C@@H]1Cc2ccccc2CN1C(=O)OC(C)(C)C, the inhibition was 7.62% (inactive). With COCCCN(C(=O)Cn1ncc2c(=O)oc3ccc(C)cc3c21)C(C)c1ccncc1 (configuration not stated) the inhibition was 3.63% (inactive). CN(c1ccccc1)S(=O)(=O)c1ccc2[nH]c(=O)[nH]c2c1 was tested, and the inhibition was -6.38% (inactive). CCN(CC)CCNS(=O)(=O)c1ccc(/C=C/C(=O)O)cc1 was tested, and the inhibition was 8.82% (inactive). In the case of COc1ccc(NC(=O)CN(C)C(=O)CNC(=O)C2CCCCC2)cc1, the inhibition was -1.07% (inactive). In the case of Cc1ccccc1NC(=O)c1ccc(COc2ccc3c(C)cc(=O)oc3c2)cc1, the inhibition was 1.96% (inactive). Cn1nccc1NC(=O)Nc1ccc(OC(F)(F)F)cc1 was tested, and the inhibition was 19.4% (active). For O=C(Nc1cccc2cccnc12)c1cccc(Cl)c1, the inhibition was 5.74% (inactive). For O=C(CN1CCN(S(=O)(=O)c2ccc(F)cc2)CC1)NC1CC1, the inhibition was 0.44% (inactive). COC(C[C@@H]1O[C@@H]1C(=O)[C@H](C)OCc1ccccc1)OC was tested, and the inhibition was 28.4% (active). O=C(Nc1nnc(SCc2c(Cl)cccc2Cl)s1)C1CCCO1 (configuration not stated) was tested, and the inhibition was 4.51% (inactive). In the case of COc1ccccc1C(=O)COC(=O)CSCC(=O)Nc1cc(C)on1, the inhibition was -19.3% (inactive). With COC(C[C@@H]1O[C@@H]1C(=O)[C@@H](C)OCc1ccccc1)OC the inhibition was 9.96% (inactive). C=CCn1c(SCc2csc(C)n2)nc2scc(-c3ccc(C)o3)c2c1=O was tested, and the inhibition was 1.45% (inactive). In the case of O=C(Cc1c(O)c2ccccc2[nH]c1=O)NCc1ccccc1, the inhibition was 0.35% (inactive). For CCc1c(C)nc(SCC(=O)NC2CCCC2)[nH]c1=O, the inhibition was 0.66% (inactive). For COC(=O)Cn1cnc2scc(-c3ccc(C)c(C)c3)c2c1=O, the inhibition was 24.9% (active). In the case of CN(C)c1nc(NN)nc(Nc2ccc(F)cc2)n1, the inhibition was 11% (inactive). With COc1ccc(CCNS(=O)(=O)c2cn(C)nc2C)cc1 the inhibition was -5.7% (inactive). For COc1cccc(N(C(=O)C2COc3ccccc3O2)C(C(=O)NC2CCCCC2)c2ccc(O)cc2)c1 (configuration not stated), the inhibition was 4.68% (inactive). For O=C(O)CC(c1ccccc1F)N1Cc2ccccc2C1=O (configuration not stated), the inhibition was 0.38% (inactive). In the case of CC(OC(=O)CNC(=O)c1ccc(Cl)c([N+](=O)[O-])c1)C(=O)NCc1ccco1 (configuration not stated), the inhibition was -10.4% (inactive). In the case of COC(C(=O)Nc1ccc(S(=O)(=O)Nc2ccc(C)c(C)c2)cc1)c1ccccc1 (configuration not stated), the inhibition was 1.68% (inactive). COc1ccc(Cl)cc1NC(=O)COC(=O)C(CC(C)C)N1C(=O)C2CC=CCC2C1=O (configuration not stated) was tested, and the inhibition was 39.5% (active). For COC(=O)c1ccc(NC(=O)C23CC4CC(C2)CC(n2cnc(Cl)n2)(C4)C3)cc1, the inhibition was 0.89% (inactive). CC(=O)c1ccc(NC(=O)Cn2c(=O)oc3ccccc32)cc1 was tested, and the inhibition was 5.59% (inactive). For COCCn1c(N)c(N(Cc2ccccc2)C(=O)C2CCCCC2)c(=O)[nH]c1=O, the inhibition was 3.45% (inactive).
